Measurements taken from the supplement of paper PMC12669032.

system: Coprococcus comes; assay: growth AUC relative to DMSO control (median of replicates) (fraction); higher = more growth (less inhibition), active = hit call of the paper; conditions: 20 µM; 24 h
Procedure, shortened: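 Gut bacterial monocultures in mGAM were treated with 20 µM compound (1% DMSO) and grown anaerobically at 37 °C in round-bottom 96-well plates from OD600 0.05. OD600 was read hourly for 24 h, with the minimum OD set to 0. Area under the growth curve was normalised to the plate median of solvent-only wells, or to row and column medians on the industrial chemical plate. Each value is the median of three biological replicates, each grown on a separate day.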

Row | SMILES | growth AUC
1 | O=C1c2ccccc2C(=O)N1SC(Cl)(Cl)Cl | 1.01 (inactive)
2 | CCCCOCN(C(=O)CCl)c1c(CC)cccc1CC | 0.996 (inactive)
3 | CN(C)C(CSC(N)=O)CSC(N)=O.Cl | 1.09 (inactive)
4 | O=NN(CCO)CCO | 1.01 (inactive)
5 | O=C(O)C(Cl)Cl | 0.959 (inactive)
6 | C1CCC(NC2CCCCC2)CC1.O=NO | 0.832 (inactive)
7 | Oc1ccc(Cl)cc1Cc1cc(Cl)ccc1O | 0.965 (inactive)
8 | Clc1cc(Cl)c(Cl)c(Cl)c1 | 0.984 (inactive)
9 | CNC(=O)/C(=N/OC)c1ccccc1Oc1ccccc1 | 0.989 (inactive)
10 | COC(=O)c1ccccc1CS(=O)(=O)NC(=O)Nc1nc(OC)cc(OC)n1 | 1.02 (inactive)
11 | CNC(=O)O/N=C(\SC)C(=O)N(C)C | 0.971 (inactive)
12 | O=[N+]([O-])c1ccc(Oc2ccc(Cl)cc2Cl)cc1 | 0.988 (inactive)
13 | CCCCOC(=O)c1ccccc1C(=O)OCCCC | 1 (inactive)
14 | O=C(NC(=O)c1c(F)cccc1F)Nc1ccc(Cl)cc1 | 0.97 (inactive)
15 | COP(=S)(OC)Oc1ccc(S(C)=O)c(C)c1 (centres undefined) | 1.04 (inactive)
16 | COP(=O)(OC)Oc1ccc(SC)c(C)c1 | 0.991 (inactive)
17 | C=CC(N)=O | 1.01 (inactive)
18 | CCOC(=O)Nc1cccc(OC(=O)Nc2ccccc2)c1 | 0.933 (inactive)
19 | C=CCC1=C(C)C(OC(=O)[C@@H]2[C@@H](C=C(C)C)C2(C)C)CC1=O (some centres undefined) | 1.03 (inactive)
